Values joined by “and” are separate entries in the source; they are usually repeats but may differ in a detail not shown here. Identical values can stand only once. Results filed as inconclusive are left out. Active and inactive are the calls of the source. Calls follow the shape of the dose curve; as a rule, active = well fitted inhibition curve with a large enough effect; inconclusive = small, poorly fitted or top-dose-only effect; inactive = flat fitted curve, though single readings scatter.
Potency is read from the fitted curve at half-maximal effect.

A short description of this assay: P-glycoprotein substrates identified in KB-8-5-11 adenocarcinoma cell line, qHTS therapeutic library screen (AID 1346987). Also: nearly all actives have a fitted effect of over 65% in size. As to conditions: KB-8-5-11 (P-gp overexpressing) viability, CellTiter-Glo, 72 h; series mostly up to 44.5 µM. In outline: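 Human cervical adenocarcinoma KB-8-5-11 cells, selected in colchicine to over-express P-gp and assayed without it, were exposed for 72 h to titrated compounds. An ATP-based luminescent viability signal gave AC50.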
(qHTS replaces the single test concentration by a dilution series.)
For `CN1CCC(c2cn(C)c3ccc(OS(=O)(=O)c4c(F)cccc4F)cc23)CC1`, the Potency is 18.4 µM (active).
Next, `CC(C)Oc1ccc(-c2cnc3c(-c4ccnc5ccccc45)cnn3c2)cc1`: “inactive”; `COc1cc(C(=O)NC(=S)Nc2cccc(NC(=O)c3ccccc3)c2)cc(OC)c1OC`: “inactive”.
As for `CC(=O)NCc1cccc(OC[C@@H](O)CNCCc2ccc(NS(=O)(=O)c3ccccc3)cc2)c1`, the Potency result is “inactive”.
In the case of `CCOc1ccc(Cc2nc(-c3c(C)nc4ccccn34)cs2)cc1`, the Potency is 0.0184 µM (active).
Take `O=c1cc(NCCCN[C@@H]2CCOc3c(Br)cc(Br)cc32)[nH]c2ccsc12`: the Potency entry is “inactive”.
On to `C[C@H]1[C@H](/C=C/c2ccc(-c3ccccc3C#N)cn2)[C@@H]2[C@@H](C)OC(=O)[C@@H]2C[C@@H]1C`, for which the Potency was 16.4 µM (active).
Next, `Cc1cc(-c2cnc(N)c3c(-c4ccc5scnc5c4)csc23)n(C)n1`: 8.2 µM (active).
Regarding `CCC(C)[C@H]1O[C@]2(C=C[C@@H]1C)C[C@@H]1C[C@@H](C/C=C(\C)[C@@H](O[C@H]3C[C@H](OC)[C@@H](O[C@H]4C[C@H](OC)[C@H](NC(C)=O)[C@H](C)O4)[C@H](C)O3)[C@@H](C)/C=C/C=C3\CO[C@@H]4[C@H](O)C(C)=C[C@@H](C(=O)O1)[C@]34O)O2` (stereo partly specified), the Potency is 5.17 µM (active) and 18.4 µM (active).
As for `CC1(C)CC[C@]2(C(=O)O)CC[C@]3(C)C(=CCC4[C@@]5(C)C[C@@H](O)[C@H](O)C(CO)(CO)C5CC[C@]43C)C2[C@@H]1O` (stereo partly specified), the Potency is 7.96 µM (active).
Next, `COc1ccc2nccc(C(=O)CC[C@@H]3CCN(CC#Cc4cc(F)cc(F)c4F)C[C@@H]3C(=O)O)c2c1`: “inactive”.

Values taken from PubChem BioAssay (NCATS).
